# Measurements from PubChem BioAssay AID1347423 (Functional Genomics Laboratory (NCATS/FGL), 2020).
# Out of some 52,000 sequences screened, about 210 (0.4%) were called active.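 The calls were made as follows: active = gene whose silencing raises cell survival under the drug, median off-target-corrected z-score across its silencing RNAs 2 or more; inactive = the rest.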 The entries come from a sample that favours actives as a whole.
# Assay: Resistance to Poly (ADP-Ribose) Polymerase inhibitor: Gene Identification via Genome-wide siRNA Screen
# Settings: mouse BRCA2 R2336H ES cells, olaparib, CellTiter-Glo viability; hits give high values
# Outline: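 Genome-wide siRNA screen (3 siRNAs/gene, 20 nM) in mouse ES cells carrying hypomorphic BRCA2 R2336H; olaparib 500 nM added 48 h post-transfection, CellTiter-Glo viability 72 h later. Normalized to plate-median negative control; MAD z-scores, gene median, seed-adjusted.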
row,Sequence,z-score
1,GGGCCUUUGGAUGUUGCUATT against Abcc10,1.24 (inactive)
2,GGCACAGGGACCAUUGUUGTT against Hsd17b1,2.34 (active)
3,GCGGCAUAAGUCCAAGCACTT against Crk7,-1.76 (inactive)
4,GGAUGAACAGGAGAAAGUCTT against Irak2,0.0975 (inactive)
5,GGUCUAUACCAUCCUAUUGTT against Faim2,-1.24 (inactive)
6,GCUUAACCGUUUUUUCAAATT against Tgif,0.555 (inactive)
7,GGGAAAAAUAUCAGUUAUGTT against Khdrbs1,1.08 (active)
8,GCGAACGAAGCAUAAAUGGTT against Mettl1,-0.126 (inactive)
9,GGUGACAAUAAAAUGGUGATT against Fabp1,0.496 (inactive)
10,GCCUCACAACUCUUACACCTT against Ptprc,0.888 (inactive)
11,GGAUCCAAGCAUUAUAGUGTT against LOC229512,-0.425 (inactive)
12,GGAUGUGGACUCAAAGAAATT against 1110001E17Rik,1.9 (active)
13,CCCAGAACUAUUCAACACUTT against Sema4g,1.4 (inactive)
14,CCAACAAUCCGUAUCGACCTT against 4930425N13Rik,-0.139 (inactive)
15,GCUUAAAACAGACCAUUUUTT against 1700013G20Rik,0.824 (inactive)
16,GAACCUUUUCCGUUUCGAGTT against Cebpb,0.245 (inactive)
17,GGGAAGUCACUGAAGCCUGTT against Akr7a5,-0.538 (inactive)
18,GCUCUGCUAGUCAACUGCATT against Nrip2,0.681 (inactive)
19,GGAAGGAAGAAAAAAUAGUTT against Acat1,-0.146 (inactive)
20,GCCUCCACAUAGCUUCAACTT against 1110030H02Rik,1.14 (inactive)
21,GCUAUAUCUAAAGCUAUUCTT against Sgpp1,0.574 (active)
22,CCAACUCUGUUACAUUAUGTT against Fshprh1,0.377 (inactive)
23,GGUCUUCUACAACUCGGAATT against Sgpp1,-0.0398 (active)
24,GGCUAGAGAAAUAGUGUUGTT against D6Ertd253e,-0.28 (inactive)
25,CCCUACCUUGAACGAGUACTT against Apoa1,0.773 (active)
26,GGACCAACAUAACCUCUACTT against BC037432,0.0137 (inactive)
27,GGUGUUUAAAGAUUUCGUUTT against Dhrs2,0.996 (inactive)

row,Sequence,z-score
1,GGAGAAGAAGAAAAGAACATT against Pom121,-3.12 (inactive)
2,GCGAUUUUACGGAUCCGGUTT against Olfr1420,-0.612 (inactive)
3,GGACUUUGAAGAGGACAAUTT against Dhx38,-2.18 (inactive)
4,GGACAAGGAUGCAAUUAUCTT against 4833427G06Rik,-2.12 (inactive)
5,GGAAGUAGAGACAGGAGGATT against AF119384,1.25 (inactive)
6,CGCGGGAUGAAGGAUAUAATT against LOC432589,-2.23 (inactive)
7,GCUAGUUGGAGCUAGAUUATT against E130320D18,0.013 (inactive)
8,GCCACCUCUUAUGAGGCUUTT against D630045E04Rik,-1.04 (inactive)
9,GGAGUACAGUGAUGACAAGTT against Ing5,0.235 (inactive)
10,GAGCCUUCUAAGUCUGCACTT against Hist1h2bb,0.996 (inactive)
11,CCCAUACUAAAAUUGUUGATT against Adam29,2.32 (active)
12,GCUAAAAUUGGAUCAAGGATT against Ccbp2,2.14 (inactive)
13,CCAUUGCCAACAACUAGAUTT against Ela3b,2.87 (active)
14,GGACAUAAAAGACUUAAAGTT against Actr8,3.83 (active)
15,CCUUGGGACUGACUGUAAGTT against A230072I16Rik,2.25 (inactive)
16,GACAGGAAGUUGAUGAAUUTT against Raet1a,-0.444 (inactive)
17,GGACUGAGGAAGAAUUUAATT against Grp58,-0.954 (inactive)
18,GCUAUCAACAAUCUUCGAATT against Azi1,0.37 (inactive)
19,CCUUAUUGGGUCAUAAGCATT against 2210403B10Rik,0.798 (inactive)
20,CCUCGUUCCUAUCAUUAACTT against Sdccag8,0.858 (inactive)
21,GGUAGUGUUAACUAUAUGGTT against Hmgb3,1.85 (active)
22,GGUACUCGGUUAUCAUGAATT against Olfr1403,1.39 (inactive)
23,GCCCAUGAAUUUUUACUUATT against C330019G07Rik,0.714 (inactive)
24,GCCAUUAAUCUCACAUGUATT against A930001N09Rik,-0.871 (inactive)
25,GCGCAAAGGUGAAACGUAGTT against E030011O05Rik,-0.0435 (inactive)
26,GGACGAACCUUUAUACCAGTT against Arhgef15,-1.21 (inactive)
27,GGAAUUUUAUCAUUGGGACTT against 5031404N07,-0.078 (inactive)

row,Sequence,z-score
1,GGAACUGCUUACGAAAUACTT against Lama4,-0.374 (inactive)
2,CCUGGUAACAGUCAUAAAUTT against Lhfpl2,-0.196 (inactive)
3,GGUGAAAACCCUAACAGUCTT against A130007F10Rik,0.653 (inactive)
4,CCUUGUACCCAGUAAAGUCTT against 2310007B03Rik,-2.34 (inactive)
5,GCUGUUGCUGGCUAUUCUGTT against 5730409G15Rik,0.298 (inactive)
6,CCAACUUCAAAACUAUCGUTT against Trp53bp1,1.96 (active)
7,GGCCUCCAGAAACAACUCGTT against Ndst2,1.44 (inactive)
8,CGAAGGGACCGAAGAAUCCTT against 5730538E15Rik,-0.602 (inactive)
9,GCGACAACGAUUUUGAAAUTT against Rsu1,0.756 (inactive)
10,CGAUAAUUUGGCUAAGUAUTT against Pip5k3,0.0345 (inactive)
11,GGUGAUACGUAUUUUUUAGTT against 2700050F09Rik,1.03 (active)
12,GCUAGUGGUAAGUCAACCATT against D6Ertd349e,-0.584 (inactive)
13,GCUUAUGAUGAACAAGCCCTT against Aplra1,0.51 (inactive)
14,CCUGAAUUACCUCAUAUAUTT against Stat5b,0.922 (inactive)
15,GGAUUGCUGUGCCUUAUGATT against 2010004A03Rik,0.503 (inactive)
16,GGAUGAUGAGAGAAACAAATT against Jak1,2.1 (active)
17,CCUCGUUCAUACGACAGAATT against BC062951,-0.447 (inactive)
18,GUUGGUAAAGGUCCUUGCCTT against D17Wsu155e,-1.02 (inactive)
19,GCGAACUCCUCUUUAGGCATT against Chrng,-0.258 (active)
20,GCUUGAUCAACAAGUGGAGTT against Nup62,-1.64 (inactive)
21,GCUAUUAUUGCAAUGUCAGTT against Trim38,-0.00296 (inactive)
22,CCCACAGGGAUUUAUUUAUTT against Slc37a1,1.36 (active)
23,CGAUGAGAUGCGUAUUGAGTT against Card11,-0.977 (inactive)
24,GGAUAGCUGCCAACACUACTT against BC048937,-0.0419 (inactive)
25,GGCUAUAUCAAUGAAUUUGTT against Polr3b,0.129 (inactive)
